Assay outcomes from PubChem.
SKOV3 invasion: blocks SKOV3ip1 adhesion and invasion in omental model; SKOV3ip1-GFP adhesion/invasion on 3D omental model, fluorescence; Potency, µM (titrated, usually from 45.8 µM), usual class: inhibitors; actives 0.1% (n = 46,000); also: nearly all actives have a fitted effect of over 65% in size
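Adhesion/invasion was scored as fixed GFP-labeled SKOV3ip1 cell counts (488/509 nm), normalized to DMSO and tomatine controls. Cancer cells in serum-free medium, with four compound doses (0.36-46 umol/L), sat 2 hr at RT then 16 hr at 37 C on a 48 hr fibroblast/mesothelial/ECM culture.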
S16 viability: S16 Schwann cell cytotoxicity. S16 Pmp22-F2sN Schwann cells viability, CellTiter-Glo, 24 h. Potency, µM (doses to about 57.5 µM), actives largely listed as cytotoxic. actives 0.48% (n = 43,000); also: nearly all actives have a fitted effect of over 65% in size
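S16 Pmp22-F2sN Schwann cells (500-1,000/well) in phenol-red-free DMEM with 10% FBS received 23 nL compound by pin tool for 24 h at 37 °C. Viability was then read as CellTiter-Glo luminescence after 15 min at room temperature.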
NTMT1 inhibitor: inhibitors of human N-terminal methyltransferase NTMT1; Q9BV86; NTMT1 MTase-Glo SAH luminescence, purified enzyme; Potency, µM (highest dose often 114 µM), usual class: inhibitors; actives 2.5% (n = 59,000); AID 1645870; also: nearly all actives have a fitted effect of over 65% in size
GALC G270D act: galactocerebrosidase G270D activity enhancement, cell-based; P54803; Potency, µM (series often up to 57.5 µM), usual class: activators; actives 0.1% (n = 45,000); 145M-Twi-hGALC-G270D cells, HMU-beta-Gal fluorescence, 48 h; also: nearly all actives have a fitted effect of over 65% in size
Target sequence (P54803 whole entry G286D): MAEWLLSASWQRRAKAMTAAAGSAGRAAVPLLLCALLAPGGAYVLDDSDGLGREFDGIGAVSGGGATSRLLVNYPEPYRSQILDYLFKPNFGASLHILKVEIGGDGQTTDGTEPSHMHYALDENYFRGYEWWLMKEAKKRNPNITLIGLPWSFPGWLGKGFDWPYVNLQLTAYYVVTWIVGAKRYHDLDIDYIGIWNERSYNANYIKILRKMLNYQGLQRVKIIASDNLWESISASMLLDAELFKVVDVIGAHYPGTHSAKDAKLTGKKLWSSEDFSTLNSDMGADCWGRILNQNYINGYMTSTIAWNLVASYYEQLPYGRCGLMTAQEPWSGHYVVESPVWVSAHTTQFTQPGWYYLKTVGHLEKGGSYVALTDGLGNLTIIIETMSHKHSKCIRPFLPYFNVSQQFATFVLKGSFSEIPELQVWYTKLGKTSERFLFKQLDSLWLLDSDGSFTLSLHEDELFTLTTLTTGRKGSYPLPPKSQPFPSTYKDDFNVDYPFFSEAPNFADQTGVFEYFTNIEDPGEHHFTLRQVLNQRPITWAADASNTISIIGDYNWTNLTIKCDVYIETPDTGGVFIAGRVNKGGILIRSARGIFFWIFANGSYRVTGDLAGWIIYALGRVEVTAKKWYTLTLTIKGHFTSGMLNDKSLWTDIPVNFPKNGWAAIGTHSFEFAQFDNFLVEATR
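qHTS, 1536-well; 145M-Twi-hGALC-G270D cells (WT line also made) in DMEM/F12 + 10% FBS; compound incubation on live cells; HMU-β-gal 0.1 mM final, pH 5.2, NaTC; carbonate stop; fluorescence increase = enhanced residual activity.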
pS6 MEF inh: reduces mTORC1 signaling in Tsc2 and p53 null MEF cells | Tsc2-/- p53-/- MEF, phospho-rpS6 immunofluorescence/PI, 24 h | Potency, µM (titrated, usually from 38.3 µM), usual class: inhibitors | actives 0.78% (n = 44,000) | AID 493208; also: nearly all actives have a fitted effect of over 50% in size
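Tsc2-/-, p53-/- MEFs (empty-vector stable line) in DMEM + 10% FBS were treated with compounds 24 h at 37 degree Celsius, fixed, and immunostained for phospho-rpS6 (Alexa-488) with propidium iodide counterstain. Laser-scanning cytometry gave % positive cells, normalized against 7.5 nM rapamycin and DMSO.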
PMP22 txn prim: modulates PMP22 transcription in S16 Schwann cells; S16 Pmp22-F2sN Schwann cells (luciferase reporters placed in the Pmp22 gene), FLuc/NLuc coincidence luminescence, 24 h; Potency, µM (doses to about 57.5 µM), most hits filed as inhibitors; actives 2% (n = 43,000); active = clear falling dose curves in both reporters; inconclusive = both reporters move, but less clearly or upward; inactive = either reporter flat; the % is the NLuc reporter signal
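Transcriptional readout in edited S16(c9) cells: two luciferases reported from the Pmp22 locus, measured in turn after 24 h compound incubation.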
Numbers stand for hits; – = inactive; ? = inconclusive; · = no result shown; ! = not confirmed by another sample; [ ] = another dose, or the depositor's remark. An excerpt weighted towards active compounds, which were near 3.6% of everything screened. Unless noted, calls follow the shape of the dose curve; as a rule, active = well fitted curve in the direction sought with a large enough effect; inconclusive = small, poorly fitted or top-dose-only effect, or another doubt; inactive = no such curve, though single readings can be large; an effect the other way counts as inactive or inconclusive.

SMILES	SKOV3 invasion	S16 viability	NTMT1 inhibitor	GALC G270D act	pS6 MEF inh	PMP22 txn prim
COc1cccc(CN(C(=O)CC(C)(C)C)C2CC(C(=O)N3CCNCC3)N(Cc3ccc4c(c3)OCO4)C2)c1 (stereo not given)	·	·	–	·	·	·
C=C1C[C@]23C[C@H]1CC[C@H]2[C@]1(C)CCC[C@@]2(CO)C(=O)O[C@H]([C@H]21)[C@@H]3O	·	·	–	·	·	·
Cc1ccc(C(N)=O)cc1Nc1nccc(-c2cn(C(C)C)c3cnccc23)n1	–	·	11.2µM	·	·	·
CCOc1ccc(OCC)c(NC(=O)c2nnn(Cc3cc(Br)ccc3OC)c2N)c1	–	–	–	–	–	–
CCNc1cc(NC2CCC(O)CC2)nc(Nc2ccc3c(ccn3Cc3ccccc3)c2)n1 (stereo not given)	–	·	?	·	·	·
Nc1ncnc2c1c(-c1cccc(OCc3ccccc3)c1)cn2C1CC(CN2CCCC2)C1 (stereo not given)	–	·	13µM	·	·	·
O=C(O)[C@H]1O[C@H](Oc2cc3oc(-c4ccccc4)cc(=O)c3c(O)c2O)[C@H](O)[C@@H](O)[C@H]1O	–	·	–	·	·	·
O=C(NCCCN1CCN(c2ccccc2F)CC1)c1cc2c(Cl)nc3ccccc3c2s1	–	–	?	–	–	?
Oc1ccc(-c2ccccc2F)c2cccnc12	·	·	–	·	·	·
COc1ccc(NC(=O)C2CCN(S(=O)(=O)c3c(C)noc3/C=C/c3ccc(C)cc3)CC2)cc1Cl	–	–	–	–	–	–
COc1ccc(NC(=O)CSc2nc(-c3cccs3)cc(C(F)(F)F)n2)cc1Cl	–	–	–	–	–	?
O=C(c1ccc(F)cc1)N1CCC(c2nc3ccccc3s2)CC1	–	–	–	–	–	?
COc1ccc(OC)c(NC(=O)c2nnn(CC(=O)Nc3ccc(C(C)C)cc3)c2N)c1	–	–	–	–	16.5µM	–
CCOc1ccc(C2CC(=O)c3c([nH]c(C(=O)OC4CCC(C)CC4)c3C)C2)cc1 (stereo not given)	–	–	–	–	–	–
COc1ccc(-c2nnc(NC(=O)Nc3ccc4ccccc4c3)s2)cc1OC	·	·	–	·	·	·
CC(=O)N1CCCC1c1nc2ccccc2n1Cc1c(F)cccc1Cl (stereo not given)	–	–	89µM	–	–	–
Cc1ccc(/C=C/c2onc(C)c2S(=O)(=O)N2CCC(C(=O)NCc3ccc(C)o3)CC2)cc1	–	–	–	–	–	–
COc1ccc(CNC(=O)c2cc3c(-c4ccc(Cl)cc4)nn(C)c3s2)cc1	–	–	–	–	–	–
COc1cc(NC(C)CCCN)c2ncccc2c1 (stereo not given)	·	·	40µM	–	·	·
CCCC1=Nc2cc(C(=O)N3CCC(C)CC3)ccc2Sc2ccc(C)cc21	–	–	–	–	–	–
CC(C)n1cc(-c2ccc3c(c2)N(C)CC3)c2c(NS(=O)(=O)c3ccn(C)n3)ccnc21	·	·	–	·	·	·
COc1ccc(/C=C/C(=O)Nc2ccc3nc(N4CCCCC4)cc(C)c3c2)cc1OC	?	?	–	–	?	?
Cc1ccc(C)c(S(=O)(=O)c2nnn3c2nc(NC2CCCC2)c2sccc23)c1	–	–	–	–	–	?
Cc1cccc(NS(=O)(=O)c2ccc3[nH]c4c(c3c2)CCCCCC4)c1	–	?	–	–	13.1µM	?
CCc1ccccc1NS(=O)(=O)c1ccc(OC)c2ncccc12	–	–	89µM	–	–	–
SMILES	SKOV3 invasion	S16 viability	NTMT1 inhibitor	GALC G270D act	pS6 MEF inh	PMP22 txn prim
CC1=C(C(=O)Nc2ccc(C)cc2C)C(c2cc(Br)ccc2F)n2ncc(C(=O)Nc3ccc(C)cc3)c2N1 (stereo not given)	–	?	–	–	2.9µM	?
O=C(NCC1CCN(Cc2cccc(Cl)c2)CC1)Nc1cc(Cl)ccc1Cl	?	?	–	–	?	?
Cc1ccc(Cl)cc1N1CCN(CCCNc2ncnc3onc(-c4ccc(F)cc4)c23)CC1	–	?	–	–	–	18µM
O=C([C@@H](Cc1cccc(C(F)(F)F)c1)NS(=O)(=O)c1cc(F)c2c(c1)CCNC2)N1CCCC1	·	·	–	·	·	·
C#C[C@]1(O)CC[C@H]2[C@@H]3CCc4cc(O)ccc4[C@H]3CC[C@@]21C	·	·	11µM!	–	·	·
C=CC(=O)Nc1cc(Nc2ncc(Cl)c(-c3c[nH]c4ccccc34)n2)c(OC)cc1N(C)CCN(C)C	·	·	20µM	·	·	·
O=S(=O)(Nc1cccc(Cl)c1)c1ccc2[nH]c3c(c2c1)CCCCCC3	–	?	–	–	–	?
COc1ccc(C(=O)CN2CCN(S(=O)(=O)c3ccc(C(C)C)cc3)CC2)cc1	–	–	56.2µM	–	–	?
CCOCc1cc(CN2CCN(c3cccc(C(F)(F)F)c3)CC2)c(O)c2ncccc12	–	?	–	–	?	4.5µM
COc1ccc(NS(=O)(=O)c2ccc(N3CCCCS3(=O)=O)cc2)cc1Cl	–	?	–	–	–	7.27µM
Cc1ccc(S(=O)(=O)c2nnn3c2nc(N2CCC(C(N)=O)CC2)c2cc(Cl)ccc23)cc1C	–	?	–	–	–	16µM
COc1ccc(Nc2c3c(nc4ccc(NC(=O)/C=C/c5cccc(OC)c5OC)cc24)CCCC3)cc1OC	5µM	?	–	–	3.7µM	?
CC[C@@H]1C[C@]1(NC(=O)[C@@H]1C[C@@H]2CN1C(=O)[C@H](C(C)(C)C)NC(=O)OCC(C)(C)CCCCc1cccc3c1CN(C3)C(=O)O2)C(=O)NS(=O)(=O)C1CC1	·	·	–	·	·	·
CC(C)S(=O)(=O)NC[C@H](C)c1ccc(NC(=O)c2cc(F)cc(F)c2)cc1	·	·	–	·	·	·
COc1ccc(/C=C/C(=O)Nc2ccc3nc4c(c(Nc5ccc(OC)c(OC)c5)c3c2)CCCC4)cc1	5µM	?	–	–	3.7µM	?
CCN(CC)c1ccc(C(=O)NCc2ccc3c(c2)CCN3C(=O)c2ccc(F)cc2)cc1	–	?	–	–	–	7.3µM
